Assay outcomes as filed in PubChem BioAssay.
Hits are enriched below; roughly 2.6% of the tested compounds scored in any of these assays.
LGR2 inh: inhibitors of bursicon-induced LGR2 CRE-luciferase signal, primary screen, cell-based, HEK293, CRE-luciferase reporter, bursicon stimulation; inhibition, % at 9.99 µM; bursicon-stimulated, 4 h; Drosophila bursicon receptor LGR2 (rickets); AID 720647, 2013; 0.35% of 380,000 active;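 active means drop in luminescence signal, shown as inhibition above about 50% in the replicate tests, limit read from the data, passing the limit was not always enough; inconclusive means probably only some replicates passing the limit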;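 further: agonist challenge used bursicon conditioned medium at about half maximal strength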
LMP1 NFkB inh: EBV LMP1-driven NF-kappaB luciferase reporter inhibitors, primary screen, cell-based, luminescence, single point; LMP1-induced NF-kappaB luciferase reporter cells; inhibition, % at 12.5 µM; 0.69% of 350,000 active; AID 504558, 2011; in the data active means inhibition above about 41%; inconclusive means no clear call, values can overlap the other calls
EWS-Fli block: EWS/Fli-driven NR0B1 reporter inhibitors, primary screen, A673 cells, NR0B1 luciferase, luminescence, MLPCN library; viability-normalised; AID 651661, 2012; 0.67% of 350,000 active; inhibition, % at 12.6 µM;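 active means mean inhibition of at least 50% after viability correction, with every replicate also passing that limit; inconclusive means mean reaches 50% but only one of two replicates passes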;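 further: firefly luciferase signal divided by Alamar Blue viability fluorescence both relative to DMSO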
TWEAK Fn14 block: inhibitors of TWEAK-Fn14 signaling, primary screen, luciferase reporter cells, uHTS. TWEAK-stimulated Fn14 reporter cells, luciferase luminescence, 8 h. inhibition, % at 10 µM. 2% of 360,000 active; in the data active means inhibition above about 50%
TROY NFkB inh: inhibitors of TROY-driven NF-kB signaling, primary screen, Q293 LMP1-TROYcd cells, NF-kB luciferase, uHTS; AID 1347056, 2019; inhibition, % at 10 µM; Q293 LMP1-TROYcd NF-kB luciferase reporter, 4 h; 0.98% of 360,000 active;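 active means compounds whose plate-normalised and pattern-corrected inhibition of the luciferase reporter signal at the single screening dose is 50% or more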
Hits are given with their value.

For O=C(O)c1ccc(NC2=C(Cl)C(=O)c3ccccc3C2=O)cc1 the results were LGR2 inh inactive, LMP1 NFkB inh inactive, EWS-Fli block inconclusive, TWEAK Fn14 block inactive and TROY NFkB inh inactive.
`Nc1nc2ccc(Cl)cc2cc1C(=O)NCCc1c[nH]c2ccccc12` gave TWEAK Fn14 block 52 and TROY NFkB inh inactive.
Screening CN(C)c1ccc(/C=C(\Cl)c2nc3ccccc3s2)cc1 returned LMP1 NFkB inh inactive, TWEAK Fn14 block 91.5 and TROY NFkB inh 73.1.
For COc1ccc(CNC(=O)N2[C@H]3CC[C@@H]2C=C(c2ccc(F)cc2OCc2ccccc2)C3)cc1OC the results were LGR2 inh inactive, LMP1 NFkB inh inconclusive, EWS-Fli block inactive, TWEAK Fn14 block inactive and TROY NFkB inh inactive.
`COCC(=O)N1CC(=O)N2[C@H](CO)[C@H](c3ccc(C#CC(C)C)cc3)[C@@H]2C1` gave LGR2 inh inactive and EWS-Fli block inactive.
For Cc1ccc(S(=O)(=O)N(C)Cc2ccc(C(=O)N/N=C/c3ccc(OC(F)F)cc3OC(F)F)cc2)cc1 the results were LMP1 NFkB inh inactive, EWS-Fli block inactive, TWEAK Fn14 block 60 and TROY NFkB inh inactive.
Screening C[C@@H]1CN([C@@H](C)CO)S(=O)(=O)c2ccc(-c3ccncc3)cc2O[C@H]1CN(C)C(=O)CC1CC1 returned LGR2 inh inactive and EWS-Fli block inactive.
Screening Cc1ccc2nc(NC(=O)C3CCN(S(=O)(=O)c4cccc5nsnc45)CC3)sc2c1 returned LGR2 inh inactive, LMP1 NFkB inh inactive, TWEAK Fn14 block 92.2 and TROY NFkB inh inactive.
`C[C@H]1CN([C@@H](C)CO)C(=O)c2cccc(NS(=O)(=O)c3ccccc3)c2O[C@H]1CN(C)S(=O)(=O)c1cn(C)cn1` gave LGR2 inh inactive and EWS-Fli block inactive.
`O=C(Nc1ccc(Br)cc1)c1ccc(F)c(S(=O)(=O)NCc2cccs2)c1` gave LGR2 inh inactive, LMP1 NFkB inh inactive, TWEAK Fn14 block 58 and TROY NFkB inh inactive.
For O=C(Nc1ccc([N+](=O)[O-])cc1)C1CC1(c1ccccc1)c1ccccc1 (configuration not stated) the results were LGR2 inh inactive, LMP1 NFkB inh inactive, TWEAK Fn14 block inactive and TROY NFkB inh 70.
O=C(O)c1ccc(OCc2ccc(C(=O)O)o2)cc1 was read as LGR2 inh inactive, LMP1 NFkB inh inactive, EWS-Fli block inactive, TWEAK Fn14 block inactive and TROY NFkB inh inactive.
`Cc1c(C(=O)Nc2ccc3c(c2)OCCO3)sc2ncnc(N3CCCCC3C)c12` (configuration not stated) gave LGR2 inh inactive, TWEAK Fn14 block 53 and TROY NFkB inh inactive.
O=C(COC(=O)c1ccccc1)NC1CCCC1 was read as LGR2 inh inactive, LMP1 NFkB inh inactive, EWS-Fli block inactive, TWEAK Fn14 block inactive and TROY NFkB inh inactive.
For CN(C)S(=O)(=O)c1ccc(NC(=O)c2cc(-c3cccs3)nc3ccccc23)cc1 the results were LGR2 inh inactive, LMP1 NFkB inh inactive, EWS-Fli block inactive, TWEAK Fn14 block inactive and TROY NFkB inh 88.
`COc1ccc(Cl)cc1-c1nc(-c2ccc(NC(=O)c3ccncc3)cc2)no1` gave LMP1 NFkB inh inactive, TWEAK Fn14 block inactive and TROY NFkB inh inactive.
For O=c1cc(C(Cl)(Cl)Cl)oc2c1ccc1ccccc12 the results were LMP1 NFkB inh inactive, TWEAK Fn14 block 56 and TROY NFkB inh inactive.
For CC(C(=O)NC1CCCc2ccccc21)N1CCN(Cc2ccc3c(c2)OCO3)CC1 (configuration not stated) the results were LMP1 NFkB inh inactive, TWEAK Fn14 block inactive and TROY NFkB inh 58.1.
`Cc1cc(NC(=O)c2cccc(COc3ccc(Br)cc3)c2)no1` gave LGR2 inh inactive, LMP1 NFkB inh 43, EWS-Fli block 86, TWEAK Fn14 block inactive and TROY NFkB inh inactive.
For O=C(/C=C/c1ccc([N+](=O)[O-])cc1)Nc1cccc(C(=O)Nc2ccccc2C(=O)O)c1 the results were LGR2 inh inactive, LMP1 NFkB inh inactive, EWS-Fli block inactive, TWEAK Fn14 block 71 and TROY NFkB inh inactive.
`COc1cccc(-c2nc(NC3CCCC3)c3ccccc3n2)c1O` gave LGR2 inh inactive, LMP1 NFkB inh inactive, EWS-Fli block inactive, TWEAK Fn14 block inactive and TROY NFkB inh 71.
Screening Cc1ccc(/C=C/C(O)=C2/C(=O)N(C)C3(C)CC2c2ccccc2O3)cc1 (configuration not stated) returned LMP1 NFkB inh inactive, TWEAK Fn14 block 51 and TROY NFkB inh inactive.
For COc1ccc2c3c(n(C)c2c1)[C@@H](CO)N(C(C)=O)CC31CCN(Cc2cccnc2)CC1 the results were LGR2 inh inactive and EWS-Fli block inactive.
`NC(=S)N/N=C/c1coc2c(ccc3ccccc32)c1=O` gave LGR2 inh inactive, LMP1 NFkB inh inactive, TWEAK Fn14 block 51 and TROY NFkB inh inactive.
For Cc1cc(NC(=O)CSc2nc(-c3cccs3)nc3ccccc23)no1 the results were LGR2 inh inactive, LMP1 NFkB inh inactive, EWS-Fli block 57.6, TWEAK Fn14 block inactive and TROY NFkB inh inactive.
Screening COc1ccc(C(CC(=O)c2ccc(C)cc2)Sc2ccccc2N)cc1 (configuration not stated) returned LGR2 inh inactive, LMP1 NFkB inh inactive, EWS-Fli block inactive, TWEAK Fn14 block 70 and TROY NFkB inh inactive.
Oc1ccccc1C=NN=Cc1c(O)ccc2ccccc12 was read as LMP1 NFkB inh 93, EWS-Fli block inactive, TWEAK Fn14 block inactive and TROY NFkB inh inactive.
Screening CC(=O)Nc1ccc(SCC(=O)c2cc(C)n(-c3ccccc3)c2C)cc1 returned LGR2 inh inactive, LMP1 NFkB inh inactive, TWEAK Fn14 block 72.7 and TROY NFkB inh inactive.
Screening N#C[C@H]1[C@@H](c2ccccc2)[C@H](CO)N1C(=O)c1ccc2c(c1)OCO2 returned LGR2 inh inactive and EWS-Fli block inactive.
COc1ccccc1NS(=O)(=O)c1cc(NC(=O)c2ccc(Cl)nc2)ccc1Cl was read as LGR2 inh inactive, LMP1 NFkB inh inactive, TWEAK Fn14 block 102 and TROY NFkB inh 72.
`Cc1cccc(OCC(=O)Nc2ccc3c(c2)nc(CCN2CCCCC2)n3C)c1` gave LGR2 inh inactive, LMP1 NFkB inh inactive, EWS-Fli block inactive, TWEAK Fn14 block inactive and TROY NFkB inh inactive.
O=C(Nc1ccc2ccccc2c1)c1ccc(Cl)cc1 was read as LGR2 inh inactive, LMP1 NFkB inh inactive, EWS-Fli block inactive, TWEAK Fn14 block inactive and TROY NFkB inh inactive.
COCCNC(=O)C[C@H]1C[C@@H]2c3cc(NC(=O)NC4CCCCC4)ccc3O[C@@H]2[C@H](CO)O1 was read as LGR2 inh inactive and EWS-Fli block inactive.
For CCOC(=O)c1c(SCCN2CCCCC2)n(-c2ccccc2)c(=S)n(-c2ccccc2)c1=O the results were LGR2 inh inactive, LMP1 NFkB inh inactive, EWS-Fli block 78.7, TWEAK Fn14 block inactive and TROY NFkB inh inactive.
`N/C(=N\OC(=O)/C=C/c1ccccc1Cl)c1cccnc1` gave LGR2 inh inactive, EWS-Fli block inactive, TWEAK Fn14 block inactive and TROY NFkB inh inactive.
Screening CCNC(=O)C[C@H]1CC[C@H]2[C@H](COc3ccc(NC(=O)Nc4ccccc4F)cc3C(=O)N2C)O1 returned LGR2 inh inactive and EWS-Fli block inactive.
